Screening data from PubChem.
miR-122 inh: raises miR-122 sensor activity in Huh7 cells; activation, % at 12.5 µM; Huh7 psiCHECK-miR122 Renilla luciferase sensor, 48 h; 340,000 tested, 0.14% active;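 active = mean activation of 30% or more, with every replicate also reaching 30%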;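 also: 0% = median of neutral control wells and 100% = median of positive control wells; higher luciferase signal means stronger suppression of miR-122 activity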
Starred values were filed as active, the others as inactive. The full list was thinned out, with hits kept by preference.

SMILES	miR-122 inh
C[C@@H]1CN([C@H](C)CO)C(=O)c2cc(C#CC3(O)CCCC3)cnc2O[C@@H]1CN(C)S(C)(=O)=O	5
Cc1ccc(-c2ccc3c(c2)O[C@@H](CN(C)Cc2cccc(C(=O)O)c2)[C@H](C)CN([C@H](C)CO)S3(=O)=O)cc1	-7
NC(=O)c1cn(-c2ccccc2)nc1-c1cc2ccccc2oc1=O	77*
C[C@@H]1CN([C@@H](C)CO)C(=O)c2cc(-c3cccc(F)c3)cnc2O[C@H]1CN(C)S(C)(=O)=O	-3
CC(=O)Nc1ccc(S(=O)(=O)NCCc2ccc(S(N)(=O)=O)cc2)cc1	-226
COc1cccc(-c2ccc3c(c2)O[C@H](CN(C)C(=O)C2CCCCC2)[C@H](C)CN([C@H](C)CO)S3(=O)=O)c1	-15
CCCNC(=O)N1C[C@@H]2[C@H](c3ccccc31)[C@@H](CO)N2Cc1cc(F)ccc1F	36*
COc1ccc(C(=O)Nc2ccc3c(c2)OC[C@@H](C)N(C)C[C@H](C)[C@@H](OC)CN(C)C3=O)cc1	0
C[C@@H]1CN([C@H](C)CO)C(=O)c2cc(-c3cncnc3)cnc2O[C@H]1CN(C)Cc1ccncc1	2
C[C@H]1CN([C@@H](C)CO)S(=O)(=O)c2ccc(-c3ccccc3)cc2O[C@H]1CN(C)Cc1ccccc1C(=O)O	-2
N#CCc1c(C#N)c(N)nc(N2CCN(S(=O)(=O)c3ccccc3)CC2)c1C#N	36*
COc1cccc(-c2cnc3c(c2)C(=O)N([C@H](C)CO)C[C@H](C)[C@@H](CN(C)C(=O)Nc2ccccc2F)O3)c1	7
CO[C@@H]1CN(C)C(=O)c2ccc(NS(=O)(=O)c3ccc(C)cc3)cc2OC[C@@H](C)N(C)C[C@@H]1C	-4
CO[C@@H]1CN(C)C(=O)c2cc(NC(=O)Nc3ccccc3)ccc2OC[C@H](C)NC[C@@H]1C	-2
C[C@H](CO)N1C[C@H](C)[C@H](CN(C)C(=O)c2cnccn2)Oc2ncc(C#Cc3ccccn3)cc2C1=O	7
O=C1CC(c2ccco2)CC(O)=C1C=Nc1cc(Cl)ccc1O (stereo not given)	31*
COCC(=O)N(C)C[C@H]1Oc2cc(-c3cccc(F)c3)ccc2S(=O)(=O)N([C@H](C)CO)C[C@@H]1C	-9
COc1ccc(-c2cnc3c(c2)C(=O)N([C@@H](C)CO)C[C@H](C)[C@@H](CN(C)C(=O)Cc2ccccc2)O3)cc1	-5
C[C@H](CO)N1C[C@H](C)[C@@H](CN(C)Cc2ccccc2C(=O)O)Oc2cc(-c3ccccc3)ccc2S1(=O)=O	-28
C[C@@H]1CN([C@H](C)CO)S(=O)(=O)c2ccc(C#CCC3CCCC3)cc2O[C@@H]1CN(C)C(=O)c1ccccn1	-14
CCCCN1C=C(C(=O)OC)C(c2ccccc2C(F)(F)F)C(C(=O)OC)=C1	31*
Cc1cc(C)cc(Oc2ccc(NC(=O)C3CC=CCC3C(=O)O)cc2)c1 (stereo not given)	32*
C[C@H](CO)N1C[C@H](C)[C@H](CN(C)C(=O)c2ccc(F)cc2)Oc2ncc(C3=CCCCC3)cc2C1=O	3
C[C@H](CO)N1C[C@H](C)[C@@H](CN(C)C(=O)C2CCCCC2)Oc2ncc(-c3ccccc3F)cc2C1=O	1
COC(=O)c1ccc2c(c1)C(C)(C)C(/C=C/c1ccc(OC)c(OC)c1OC)=[N+]2C	40*
SMILES	miR-122 inh
COc1ccc(-c2oc3ncn(CCN4CCOCC4)c(=N)c3c2-c2ccc(OC)cc2)cc1	42*
O=C(Nc1ccc(S(=O)(=O)NCC2CCCO2)cc1)c1cccc(F)c1 (stereo not given)	-91
C[C@H]1CN([C@@H](C)CO)C(=O)c2cccc(NC(=O)c3ccncc3)c2O[C@@H]1CN(C)CC1CCCCC1	-91
COc1cccc(C(=O)Nc2ccc3c(c2)C(=O)N(C)[C@H]2CC[C@H](CC(=O)NCc4ccc(F)cc4)O[C@@H]2CO3)c1	53*
C[C@H](CO)N1C[C@H](C)[C@H](CN(C)S(C)(=O)=O)Oc2ncc(-c3cccnc3)cc2C1=O	-7
C[C@H]1CN([C@@H](C)CO)C(=O)c2cc(-c3ccncc3)cnc2O[C@@H]1CN(C)C(=O)Cc1ccccn1	-2
O=S(=O)(c1ccc(F)cc1)N1C[C@H]2[C@@H](c3ccccc31)[C@@H](CO)N2Cc1ccc2c(c1)OCO2	-100
COCC(=O)N(C)C[C@@H]1Oc2ncc(C#Cc3ccncc3)cc2C(=O)N([C@@H](C)CO)C[C@H]1C	-1
C[C@H]1CN([C@@H](C)CO)C(=O)c2cc(C#CC3CCCC3)cnc2O[C@@H]1CN(C)C(=O)C1CCC1	-4
C[C@@H]1CN([C@H](C)CO)C(=O)c2cc(-c3cncnc3)cnc2O[C@H]1CN(C)CC1CCOCC1	-2
CCCNC(=O)N(C)C[C@H]1Oc2cc(C#Cc3cccc(F)c3)ccc2S(=O)(=O)N([C@H](C)CO)C[C@H]1C	3
C[C@@H]1CN([C@H](C)CO)S(=O)(=O)c2ccc(C3=CCCC3)cc2O[C@@H]1CN(C)C(=O)Cc1ccncc1	33*
C[C@@H]1CN([C@@H](C)CO)S(=O)(=O)c2ccc(C#Cc3cccc(F)c3)cc2O[C@@H]1CN(C)C(=O)CN1CCOCC1	-3
